This passage reports Potency, activity change, negative = inhibition and activity, negative = inhibition results from PubChem BioAssay (NCATS).

Test [1] has as its target Lysosomal acid glucosylceramidase (Homo sapiens) (UniProt P04062). Kind of test: Glucocerebrosidase-p2 (AID 348; in the data active means potency below about 10 µM; further: potency means the concentration at half of the fitted maximal effect). The following applies: purified GBA, blue fluorogenic substrate, 40 min. An outline of the steps: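 Compounds titrated from 0.6 nM upwards against 0.2 nM enzyme in pH 5.9 citric acid/KH2PO4, taurocholate, tween-20; blue fluorogenic substrate 80 uM, 40 min room temperature, stopped and read Ex 365/Em 440 for AC50.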

Test [2] is described as follows: AP1 Signaling Pathway (AID 357).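 Further: ME-180 reporter cells stimulated with EGF at its EC50 level; on the % scale 0 is the no-effect control and ±100 the full control effect.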 The following applies: ME-180 AP-1-bla reporter, EGF-induced, beta-lactamase ratio, 5 h; at 7.69 µM (top of the series) unless noted. An outline of the steps: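 AP-1-bla ME-180 cells, Opti-MEM + 0.5% dialyzed FBS, plated overnight 37 °C. Cpd titration + EC50 EGF, 5 h 37 °C. CCF4 2.5 h RT; ex 405, em 460/530 ratio → %activity, AC50.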

Test [3] deals with Cytochrome P450 1A2 (Homo sapiens) (UniProt P05177). Kind of test: p450-cyp1a2 (AID 410; calls by dose curve; further: potency means the concentration at half of the fitted maximal effect;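 on activity change, negative = inhibition: -100% = full effect of reference inhibitor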). The note with it: recombinant CYP1A2, luciferin-ME demethylation, luminescence; series mostly up to 11.4 µM. The procedure, abridged:
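Inhibition was calculated relative to 57 uM furafylline (full inhibition). The reaction used human CYP1A2 at 20nM with Luciferin-ME at its Km, 100uM, driven by an NADPH-regenerating system for 60 min at room temperature.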

Test [4] can be described thus: NFAT Signaling Pathway (AID 444).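 Further: carbachol stimulus at about its EC50 of 1 µM final; on the % scale 0 is the no-effect control and ±100 the full control effect.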 The following applies: Jurkat NFAT-bla M1, carbachol, beta-lactamase ratio, 5 h; at 7.69 µM (top of the series) unless noted. An outline of the steps: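 Read-out: CCF4 FRET ratio (460 nm/530 nm) after 1 h RT dye loading, used for %activity and AC50 from titration series. Cells: Jurkat NFAT-β-lactamase/M1 line, treated with compound plus 1 uM carbachol for 5 h, 37 °C.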

Test [5] can be described thus: Stat Signaling Pathway (AID 446).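 Further: ME-180 cervical cancer cells given 40 pM IL-6 alongside compound; SIE-controlled beta-lactamase reporter measured as 460/530 nm FRET emission ratio; on the % scale 0 is the no-effect control and ±100 the full control effect.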 The following applies: ME-180 (cervical carcinoma) SIE beta-lactamase reporter, IL-6 stimulated, 5 h; at 7.69 µM (top of the series) unless noted. An outline of the steps:
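ME-180 SIE-bla cells; overnight plating; cpd + IL-6 40 pM, 5 h, 37 C; LiveBLAzer 2.5 h RT; 460/530 nm emission ratio. Normalized to 300 pM IL-6 and 125 nM JAK inhibitor controls.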

Test [6] addresses Glucocorticoid receptor (Homo sapiens) (UniProt P04150). Kind of test: GR-GFP Redistribution (AID 450;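 active means compounds whose dose series gives a full or clear partial fitted curve of increased nuclear translocation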; further: potency means the concentration at half of the fitted maximal effect). The note with it: U2OS GR-GFP nuclear translocation, laser cytometry, 2 h.
Test [7] shares this target. Kind of test: GR-EFC Redistribution (AID 451; calls by dose curve; further: potency means the concentration at half of the fitted maximal effect). The note with it: CHO-K1 GR-EFC translocation, beta-gal luminescence, 2 h. An outline of the steps:
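Translocation of GR-ED fusion to nuclear EA restores b-gal, read by luminescence after 1 h room-temperature detection. Engineered CHO-K1 biosensor cells, 1,000/well, exposed 2 h at 37 C to titrations up to 46 uM final.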

In test [8] the target is Mitogen-activated protein kinase 10 (Mus musculus) (UniProt Q61831). Kind of test: JNK3 AlphaScreen Assay (AID 530).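 Further: kinase came from lysate of stimulated human HepG2 cells; signal reports phosphorylation of biotinylated GST-cJun 1-79 at Ser73 with 10 µM ATP; on the % scale 0 is the no-effect control and ±100 the full control effect.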 The note with it: JNK3 lysate, c-Jun phosphorylation; series mostly up to 11.4 µM. An outline of the steps:
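Room-temperature AlphaScreen kinase assay; pre-activated HepG2 lysate as JNK3 source, biotin-GST-cJun(1-79) substrate, 10 uM ATP, compound 15 min preincubation.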

Test [9] deals with 3',5'-cyclic-AMP phosphodiesterase 4B (Homo sapiens) (UniProt Q07343). Kind of test: qHTS Assay for Inhibitors of PDE-IV (AID 607; active means well fitted activation curve with a large enough effect in the main read-out, with a control signal flat, not every such curve was filed as active; further: % of control where 0% means no effect). The following applies: HEK293 ACTOne CNG channel cells, membrane potential fluorescence; series mostly up to 22.9 µM. The procedure, abridged:
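ACTOne HEK293 cells carry a modified cAMP-gated CNG channel and express endogenous PDE4; plated 1000 cells/well, compounds up to 22.9 uM final. Membrane-potential dye fluorescence (ex 535/em 590) was read; parental cells received 10 uM forskolin + 100 uM RO 20-1724.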
A general note: qHTS replaces the single test concentration by a dilution series.

Values without a mark were called inactive. Results filed as inconclusive are left out. Activity calls are given as the source filed them. Unless noted, the call rests on the fitted dose curve; in most records, active means well fitted curve in either direction with a large enough effect (not every such curve was filed as active); inconclusive means small, poorly fitted or top-dose-only effect, or another doubt; inactive means flat fitted curve, though single readings scatter.

Sequence of Glucocorticoid receptor (Homo sapiens) (P04150 whole entry, looked up): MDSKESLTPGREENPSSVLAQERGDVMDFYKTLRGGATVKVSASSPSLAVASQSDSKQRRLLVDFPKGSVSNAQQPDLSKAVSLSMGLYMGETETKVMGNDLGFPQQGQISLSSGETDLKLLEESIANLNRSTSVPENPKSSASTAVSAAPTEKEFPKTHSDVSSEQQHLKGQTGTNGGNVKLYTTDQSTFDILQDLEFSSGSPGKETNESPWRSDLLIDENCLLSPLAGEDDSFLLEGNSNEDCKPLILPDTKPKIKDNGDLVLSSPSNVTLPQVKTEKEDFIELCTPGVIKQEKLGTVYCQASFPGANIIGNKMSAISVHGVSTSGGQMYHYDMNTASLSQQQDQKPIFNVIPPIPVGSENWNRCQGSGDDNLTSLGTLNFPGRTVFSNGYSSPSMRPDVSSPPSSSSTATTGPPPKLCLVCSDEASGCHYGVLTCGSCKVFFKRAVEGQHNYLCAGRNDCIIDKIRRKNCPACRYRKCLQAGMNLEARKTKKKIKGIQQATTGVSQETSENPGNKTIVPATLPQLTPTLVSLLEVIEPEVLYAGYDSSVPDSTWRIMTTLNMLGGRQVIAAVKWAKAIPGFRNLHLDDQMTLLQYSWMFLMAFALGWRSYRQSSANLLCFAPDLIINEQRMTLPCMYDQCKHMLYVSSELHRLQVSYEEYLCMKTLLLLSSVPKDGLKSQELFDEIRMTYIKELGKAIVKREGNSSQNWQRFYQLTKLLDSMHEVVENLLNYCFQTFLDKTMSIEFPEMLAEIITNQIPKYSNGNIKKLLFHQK
Sequence of Lysosomal acid glucosylceramidase (Homo sapiens) (P04062 whole entry, looked up): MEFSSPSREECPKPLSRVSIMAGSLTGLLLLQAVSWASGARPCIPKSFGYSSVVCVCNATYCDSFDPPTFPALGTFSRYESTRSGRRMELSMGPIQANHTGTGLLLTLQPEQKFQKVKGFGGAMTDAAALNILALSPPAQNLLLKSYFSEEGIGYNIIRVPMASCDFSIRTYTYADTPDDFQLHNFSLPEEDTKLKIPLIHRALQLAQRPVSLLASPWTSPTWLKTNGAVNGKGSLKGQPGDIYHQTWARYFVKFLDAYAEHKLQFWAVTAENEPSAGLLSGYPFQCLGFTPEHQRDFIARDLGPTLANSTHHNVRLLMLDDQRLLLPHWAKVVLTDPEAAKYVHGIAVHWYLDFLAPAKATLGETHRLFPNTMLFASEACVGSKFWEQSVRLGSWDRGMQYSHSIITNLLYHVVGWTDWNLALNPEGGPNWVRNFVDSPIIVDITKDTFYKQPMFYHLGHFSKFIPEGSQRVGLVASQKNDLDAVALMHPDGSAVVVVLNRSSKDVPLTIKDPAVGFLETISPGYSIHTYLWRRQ
Sequence of Cytochrome P450 1A2 (Homo sapiens) (P05177 whole entry, looked up): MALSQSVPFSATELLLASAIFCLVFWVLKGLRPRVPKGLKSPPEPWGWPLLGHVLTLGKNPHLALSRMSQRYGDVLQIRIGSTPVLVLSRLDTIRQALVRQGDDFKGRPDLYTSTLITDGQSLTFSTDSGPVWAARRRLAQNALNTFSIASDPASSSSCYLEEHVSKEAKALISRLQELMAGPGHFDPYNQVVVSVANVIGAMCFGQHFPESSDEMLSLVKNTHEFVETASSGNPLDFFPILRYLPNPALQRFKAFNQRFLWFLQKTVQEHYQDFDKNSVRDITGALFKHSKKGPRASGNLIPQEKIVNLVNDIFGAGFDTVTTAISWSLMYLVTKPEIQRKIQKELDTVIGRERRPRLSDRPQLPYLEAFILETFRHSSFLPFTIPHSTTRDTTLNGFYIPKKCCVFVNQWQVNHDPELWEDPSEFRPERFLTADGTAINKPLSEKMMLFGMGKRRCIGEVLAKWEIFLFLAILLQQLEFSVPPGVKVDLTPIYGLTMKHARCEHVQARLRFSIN
Sequence of 3',5'-cyclic-AMP phosphodiesterase 4B (Homo sapiens) (Q07343 whole entry, looked up): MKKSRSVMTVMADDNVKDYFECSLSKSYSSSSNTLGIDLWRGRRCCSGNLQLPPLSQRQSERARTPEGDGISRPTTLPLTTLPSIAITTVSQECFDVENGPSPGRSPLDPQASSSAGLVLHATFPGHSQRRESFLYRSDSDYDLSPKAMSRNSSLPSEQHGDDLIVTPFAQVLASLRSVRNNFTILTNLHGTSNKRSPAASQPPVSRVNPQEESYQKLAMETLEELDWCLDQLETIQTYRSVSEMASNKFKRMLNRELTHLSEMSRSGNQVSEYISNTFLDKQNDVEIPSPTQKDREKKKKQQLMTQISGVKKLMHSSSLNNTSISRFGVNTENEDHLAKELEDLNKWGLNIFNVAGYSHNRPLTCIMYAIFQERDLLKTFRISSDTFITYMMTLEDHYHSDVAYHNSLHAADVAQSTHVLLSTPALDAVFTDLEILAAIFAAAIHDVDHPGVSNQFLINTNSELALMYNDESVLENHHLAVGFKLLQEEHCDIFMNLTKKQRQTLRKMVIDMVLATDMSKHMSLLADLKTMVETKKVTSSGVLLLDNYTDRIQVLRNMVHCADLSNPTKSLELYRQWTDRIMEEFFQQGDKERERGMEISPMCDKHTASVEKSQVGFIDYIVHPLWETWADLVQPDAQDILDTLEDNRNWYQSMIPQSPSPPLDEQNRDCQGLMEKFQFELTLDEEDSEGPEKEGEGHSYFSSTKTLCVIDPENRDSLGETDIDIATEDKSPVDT

For the molecule `CN(C)CCCn1c2ccccc2c2cnccc21`, the Potency in test [1] is greater than 11.4 µM; in test [6] it was greater than 46 µM; in [7] it was greater than 9.22 µM. Further, the activity change, negative = inhibition in test [2] was 1.6%; in test [3] it was -20% [at 2.29 µM]; in [4] it was 2.32%. Moreover, the activity, negative = inhibition in [5] is 13.9%. Moreover, the Potency entry in [8] and in test [9] was “inactive” each time.

Turning to `NC(N)=NC(N)=Nc1ccccc1` (tested in a mixture with another compound), the Potency was greater than 11.4 µM in [1], 3.16 µM (active) in test [3], greater than 46 µM in test [6] and greater than 9.22 µM in [7]. In addition, the figures for the activity change, negative = inhibition in test [2] and in [4] were -4.98% and 10.5%, respectively. The activity, negative = inhibition in test [5] is 1.58%. Also, the Potency entry in [8] and in [9] was “inactive” in each case.

On to `CCN(CC)C[C@@H](O)c1ccc2ccc3ccccc3c2c1`, for which the Potency is greater than 11.4 µM in test [1], 0.794 µM (active) in test [3], greater than 46 µM in test [6] and greater than 9.22 µM in test [7]. Also, the activity change, negative = inhibition in [2] was 15.5%; in [4], 16.1%. Besides, the activity, negative = inhibition in test [5] is 13.3%. Besides, the Potency entry in test [8] and in test [9] was “inactive” throughout.

In the case of `Cc1ccc(NC(=O)c2ccccc2C(=O)O)cc1C`, the Potency is greater than 11.4 µM in [1], 3.98 µM (active) in test [3], greater than 46 µM in [6] and greater than 9.22 µM in test [7]. Besides, the activity change, negative = inhibition in test [2] was -1.74%; in [4] it was -27.9%. The activity, negative = inhibition in [5] is -5.42%. Moreover, the Potency result in test [8] and in test [9] was “inactive” in each case.

`Cn1c(C[C@@H](O)c2nc3ccccc3n2C)nc2ccccc21`: the Potency is greater than 11.4 µM in [1], greater than 46 µM in test [6] and greater than 9.22 µM in test [7]. The figures for the activity change, negative = inhibition in test [2], in test [3] and in test [4] were 11.7%, -2.6% [at 2.29 µM] and 13.3%, respectively. Also, the activity, negative = inhibition in test [5] was 8.01%. Also, the Potency entry in test [8] and in test [9] was “inactive” in each case.

With `O=NN(Cc1ccc(Cl)cc1)[C@@H](C(=O)O)c1ccccc1`, the Potency in test [1] is greater than 11.4 µM; in [3], 5.01 µM (active); in [6], greater than 46 µM; in test [7], greater than 9.22 µM. For the same molecule, the activity change, negative = inhibition is 15.1% in [2] and -4.59% in [4]. Besides, the activity, negative = inhibition in [5] was 0.591%. The Potency entry in test [8] and in test [9] was “inactive” each time.

For `N#CC[N+]1(Cc2ccccn2)CCCC1`, the Potency in test [1] is greater than 11.4 µM; in test [6], greater than 46 µM; in test [7], greater than 9.22 µM. In addition, the activity change, negative = inhibition in test [2] was -12.2%; in test [3], 3.4% [at 2.29 µM]; in [4], 0.385%. In test [5], the activity, negative = inhibition is -1.41%. In addition, the Potency entry in test [8] and in test [9] was “inactive” each time.

Turning to `Cc1cc(Cc2cc(C)c(N)cc2N)c(N)cc1N`, the Potency in [1] is greater than 11.4 µM; in test [3], 2 µM (active); in test [6], greater than 46 µM; in test [7], greater than 9.22 µM. The activity change, negative = inhibition in test [2] was -4.79%; in [4], -1.81%. Further, the activity, negative = inhibition in test [5] is 1.49%. Further, the Potency entry in test [8] and in test [9] was “inactive” throughout.

As for `O=C1C2[C@@H](c3ccccc3)N[C@@H](c3ccccc3)C1[C@H](c1ccccc1)N[C@H]2c1ccccc1`, the Potency in test [1] is greater than 11.4 µM; in test [6] it was greater than 46 µM; in [7], greater than 9.22 µM. The activity change, negative = inhibition in [2] was -5.02%; in test [4], 3.11%. Also, the Potency result in test [3], in test [8] and in [9] was “inactive” in each case. Besides, the activity, negative = inhibition in [5] is 1.27%.

For `CC(C)c1ccc(/C=C2\C=C(c3ccc4ccccc4c3)OC2=O)cc1`, the Potency in test [1] is greater than 11.4 µM; in test [6], greater than 46 µM; in [7], greater than 9.22 µM. Besides, the activity change, negative = inhibition was -7.05% in test [2], -24.7% [at 2.29 µM] in test [3] and -17% in test [4]. Besides, the activity, negative = inhibition in test [5] is 4.97%. Moreover, the Potency entry in test [8] and in [9] was “inactive” throughout.

For the molecule `NCCSCCc1ccccc1`, the Potency in test [1] was greater than 11.4 µM; in [3] it was 5.01 µM (active); in test [6], greater than 46 µM; in [7], greater than 9.22 µM. Besides, the activity change, negative = inhibition is -3.04% in test [2] and 3.22% in test [4]. The activity, negative = inhibition in test [5] was 4.42%. The Potency entry in test [8] and in [9] was “inactive” throughout.
